# Measurements taken from PubChem BioAssay (NCATS).
# Records with an inconclusive call do not appear. Entries that show only a call come without a potency. The source made the active and inactive calls. Calls follow the shape of the dose curve; as a rule, active = well fitted curve in the direction sought with a large enough effect; inconclusive = small, poorly fitted or top-dose-only effect, or another doubt; inactive = no such curve, though single readings can be large; an effect the other way counts as inactive or inconclusive.
# Key:
# [1] = target: N-terminal Xaa-Pro-Lys N-methyltransferase 1 (Homo sapiens) (UniProt Q9BV86); assay: qHTS Assay for Inhibitors of N-terminal methyltransferase 1 (NTMT1): LOPAC validation of the NTMT1 SAHH-coupled ThioGlo3 Assay (AID 1347143); settings: recombinant NTMT1, SAHH-coupled ThioGlo3 fluorescence; series mostly up to 114 µM; also: nearly all actives have a fitted effect of over 70% in size; also: potency is read from the fitted curve at half-maximal effect
# Chain of N-terminal Xaa-Pro-Lys N-methyltransferase 1 (Homo sapiens) (Q9BV86 whole entry, looked up): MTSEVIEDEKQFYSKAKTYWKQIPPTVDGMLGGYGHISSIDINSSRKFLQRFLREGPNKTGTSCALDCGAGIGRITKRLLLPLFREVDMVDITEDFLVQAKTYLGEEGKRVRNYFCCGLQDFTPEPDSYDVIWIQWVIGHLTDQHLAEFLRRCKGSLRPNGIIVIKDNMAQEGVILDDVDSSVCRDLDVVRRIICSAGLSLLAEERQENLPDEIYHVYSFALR
# Method in brief: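 Fluorescence read-out (excitation 340nm, emission 450nm) of SAH-derived thiol, measured via SAHH coupling and ThioGlo3, taken immediately and after a 30 min room-temperature reaction, then normalized to the background read. Enzyme: NTMT1 at 125nM; cofactor SAM 100uM in the added reagent.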
# [2] = test system: Zika virus NS2B-NS3 protease (unlinked); assay: Optimization of GU AMC qHTS for Zika virus inhibitors: Unlinked NS2B-NS3 protease assay (AID 1347151); settings: recombinant ZIKV NS2B-NS3 protease, fluorogenic AMC substrate; series mostly up to 52.5 µM; also: nearly all actives have a fitted effect of over 80% in size
# Method in brief: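 Fluorescence gain (340/450 nm) over 15 min at room temperature, ~20% conversion, gave percent inhibition fitted to a 4-parameter Hill equation; enzyme was unlinked NS2B-NS3 (25 nM final), pH 8.0 Tris buffer.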
# [3] = test system: Zika virus NS2B-NS3 protease; assay: Primary screen GU AMC qHTS for Zika virus inhibitors (AID 1347154); settings: Zika NS2B-NS3 unlinked protease, AMC fluorogenic substrate; series mostly up to 54.1 µM; also: nearly all actives have a fitted effect of over 70% in size; also: potency is read from the fitted curve at half-maximal effect
# Method in brief: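 Unlinked Zika NS2B hydrophilic domain/NS3 protease domain noncovalent complex (25 nM final) in 10 mM Tris-HCl pH 8.0, 0.01% Tween 20, with AMC peptide substrate. Fluorescence (ex 340, em 450 nm) change over 15 min, room temperature; percent inhibition fitted to 4-parameter Hill equation.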
# [4] = test system: Zika virus NS2B-NS3 protease (linked construct); assay: Primary screen NINDS Rhodamine qHTS for Zika virus inhibitors (AID 1347160); settings: purified NS2B-NS3 protease, Rhodamine110 substrate fluorescence; series mostly up to 57.1 µM; also: nearly all actives have a fitted effect of over 55% in size; also: potency is read from the fitted curve at half-maximal effect
# Method in brief: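 In 10 mM Tris-HCl pH 8.0 containing 0.01% Tween 20, linked NS2B-NS3 protease (25 nM final) is exposed to test compounds for 15 min. Cleavage of 1.5 microM Rhodamine110 substrate is tracked by fluorescence over 15 min.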
# [5] = test system: Zika virus NS2B-NS3 protease (unlinked complex); assay: Confirmatory screen GU AMC qHTS for Zika virus inhibitors (AID 1347153); settings: Recombinant NS2B-NS3 protease, AMC substrate fluorescence; series mostly up to 57.1 µM; also: nearly all actives have a fitted effect of over 70% in size
# Method in brief: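 Compounds were preincubated 15 min at room temperature with 25 nM noncovalent NS2B-NS3 protease at pH 8.0; AMC substrate added at 10 microM and 15-min fluorescence gain (340/450 nm) converted to percent inhibition, fitted 4-parameter.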
# [6] = test system: Zika virus NS2B-NS3 protease (unlinked complex); assay: Primary screen GU Rhodamine qHTS for Zika virus inhibitors: Unlinked NS2B-NS3 protease assay (AID 1347159); settings: Recombinant ZIKV NS2B-NS3 protease, Rhodamine110 substrate fluorescence; series mostly up to 107 µM; also: nearly all actives have a fitted effect of over 60% in size
# Method in brief: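 Percent inhibition derives from the 15-min fluorescence change (ex 480, em 540 nm), normalized to no-enzyme and no-inhibitor wells. Reactions contained 25 nM NS2B-NS3 complex and 1.5 microM substrate in 10 mM Tris-HCl pH 8.0.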
# [7] = test system: Zika virus NS2B-NS3 protease (linked); assay: 384 well plate NINDS AMC confirmatory qHTS for Zika virus inhibitors (AID 1347163); settings: Recombinant NS2B-NS3 protease, Ac-VKTGKR-AMC fluorescence; also: potency is read from the fitted curve at half-maximal effect; nearly all actives have a fitted effect of over 50% in size
# Method in brief: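 Linked NS2B-NS3 protease (final 5 nM, 30 nM or 60 nM) was preincubated with compounds (final up to 1 mM) for ~15 minutes. Ac-VKTGKR-AMC substrate (final 30 microM) then reacted for 25 minutes at room temperature in the dark. Fluorescence (ex 355/em 460 nm) was normalized to no-enzyme and no-inhibitor controls.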
structure (smiles),measurement,setting,value
O=C1NC(=O)c2c1c(-c1ccccc1)cc1[nH]c3ccc(O)cc3c21,Potency,[1],50.1 µM (active)
same,Potency,[2],inactive
same,Potency,[3],inactive
CNCC[C@H](Oc1ccc(C(F)(F)F)cc1)c1ccccc1,Potency,[1],inactive
same,Potency,[2],inactive
same,Potency,[3],inactive
COc1cc2c(CCNC(C)=O)c[nH]c2cc1Cl,Potency,[1],inactive
same,Potency,[2],inactive
same,Potency,[3],inactive
O=c1cc(-c2ccccc2)oc2c(O)c(O)ccc12,Potency,[1],56.2 µM (active)
same,Potency,[4],6.97 µM (active)
COC(=O)C1=C(C)NC(C)=C(C(=O)OC)C1c1cccc(NC(=O)NCCCN2CCC(c3cccc(OC)c3)CC2)c1,outcome,[5],inactive
same,Potency,[6],inactive
same,Potency,[4],inactive
C=C[C@@H]1CN2CC[C@@H]1C[C@H]2[C@H](O)c1ccnc2ccc(OC)cc12,outcome,[5],inactive
CN1CCN(c2cc3c(nn2)Oc2ccccc2N3C)CC1,Potency,[3],9.89 µM (active)
COc1ccc(Br)cc1S(=O)(=O)NC(=O)/C=C/c1ccccc1Cc1ccc2ccccc2c1,Potency,[7],251 nM (active)
